This passage reports composite z-score and z-score results from PubChem BioAssay.

Calls of active or inactive are those of the source.

For test [1], the system named is PRMT1 (protein arginine N-methyltransferase 1). As to the kind of experiment: small molecules binding arginine methyltransferase PRMT1 – biochemical, small-molecule microarray, 635 nm fluorescence, primary screen (AID 1088).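 Also: binding of Prmt1 protein to compounds spotted on small-molecule microarray slides.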 To be noted: higher = more signal.
Test [2] is described as follows: growth effects on S. cerevisiae YJM789 – YJM789 clinical isolate, OD600, 24 h, basal, primary screen (AID 1089).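 Also: growth of clinical yeast isolate S. cerevisiae YJM 789 seeded 1000 cells per well; test concentration not given here.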 To be noted: higher = more signal, called active from +8 up or from −8 down.
Test [3] is described as follows: S. pombe growth modifiers, basal conditions – strain 972, OD600, 24 h, no modulator, primary screen (AID 1090).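 Also: basal condition with compound alone and no growth modifier present; test concentration not given here.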 The following applies: S. pombe 972 growth, higher = more signal, called active from +8 up or from −8 down.
Test [4] can be described thus: budding yeast growth modifiers under rapamycin – strain BY4716, OD600, 96 h, primary screen (AID 1091). Also: test concentration not given here. The following applies: S. cerevisiae BY4716 + rapamycin, higher = more signal, called active from +8 up or from −8 down.
Test [5] concerns the target Torsin-1A-interacting protein 2 (Homo sapiens) (UniProt Q8NFQ8). Put plainly: small molecules binding lysate-expressed LULL1 – cell lysate, human LULL1 lysate, 635/667 nm fluorescence, primary screen (AID 1092).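 Also: probe is lysate of COS7 cells overexpressing human LULL1; score merges per-feature 667 nm fluorescence with signal-to-noise.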 The following applies: small-molecule microarray, hLULL1 lysate binding, 635 nm fluorescence; higher = more signal.
The nature of test [6]: optical density change of DRC41 E. coli – strain DRC41, OD650, 24 h, E. coli filamentation project, primary screen (AID 1093).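 Also: MC1000 strain lacking acrAB efflux and sulA so SOS filamentation is blocked; test concentration not given here.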 To be noted: E. coli DRC41 growth, higher = more signal, called active from +8 up or from −8 down.
Test [7] is described as follows: probe aLefty2 binding to arrayed compounds – biochemical, biotinylated probe, 635/667 nm fluorescence, primary screen (AID 1094).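 Also: score merges spot fluorescence near 667 nm with spot signal-to-noise ratio.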 The following applies: small-molecule microarray, higher = more signal.
For test [8], the system named is Noggin (protein binding on small-molecule microarray). Put plainly: small molecules binding Noggin protein – biochemical, 635/667 nm fluorescence, primary screen (AID 1095).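 Also: score merges 667 nm feature fluorescence with signal to noise over triplicate slides.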 To be noted: 635 nm fluorescence, higher = more signal.
Test [9] concerns the target Neurogenic locus notch homolog protein 3 (Homo sapiens) (UniProt Q9UM47). As to the kind of experiment: small molecules binding NOTCH3 protein – biochemical, 635/667 nm fluorescence, primary screen (AID 1096). To be noted: small-molecule microarray, 635 nm fluorescence, higher = more signal.
The nature of test [10]: probe aEGFR binding to arrayed compounds – biochemical, biotinylated probe, 635/667 nm fluorescence, primary screen (AID 1097).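 Also: probe is a biotinylated anti-EGFR antibody binding compounds printed on slides; score combines fluorescence near 667 nm and signal to noise of each spot.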 The following applies: small-molecule microarray, higher = more signal.

Sequence of Neurogenic locus notch homolog protein 3 (Homo sapiens) (Q9UM47 whole entry, looked up): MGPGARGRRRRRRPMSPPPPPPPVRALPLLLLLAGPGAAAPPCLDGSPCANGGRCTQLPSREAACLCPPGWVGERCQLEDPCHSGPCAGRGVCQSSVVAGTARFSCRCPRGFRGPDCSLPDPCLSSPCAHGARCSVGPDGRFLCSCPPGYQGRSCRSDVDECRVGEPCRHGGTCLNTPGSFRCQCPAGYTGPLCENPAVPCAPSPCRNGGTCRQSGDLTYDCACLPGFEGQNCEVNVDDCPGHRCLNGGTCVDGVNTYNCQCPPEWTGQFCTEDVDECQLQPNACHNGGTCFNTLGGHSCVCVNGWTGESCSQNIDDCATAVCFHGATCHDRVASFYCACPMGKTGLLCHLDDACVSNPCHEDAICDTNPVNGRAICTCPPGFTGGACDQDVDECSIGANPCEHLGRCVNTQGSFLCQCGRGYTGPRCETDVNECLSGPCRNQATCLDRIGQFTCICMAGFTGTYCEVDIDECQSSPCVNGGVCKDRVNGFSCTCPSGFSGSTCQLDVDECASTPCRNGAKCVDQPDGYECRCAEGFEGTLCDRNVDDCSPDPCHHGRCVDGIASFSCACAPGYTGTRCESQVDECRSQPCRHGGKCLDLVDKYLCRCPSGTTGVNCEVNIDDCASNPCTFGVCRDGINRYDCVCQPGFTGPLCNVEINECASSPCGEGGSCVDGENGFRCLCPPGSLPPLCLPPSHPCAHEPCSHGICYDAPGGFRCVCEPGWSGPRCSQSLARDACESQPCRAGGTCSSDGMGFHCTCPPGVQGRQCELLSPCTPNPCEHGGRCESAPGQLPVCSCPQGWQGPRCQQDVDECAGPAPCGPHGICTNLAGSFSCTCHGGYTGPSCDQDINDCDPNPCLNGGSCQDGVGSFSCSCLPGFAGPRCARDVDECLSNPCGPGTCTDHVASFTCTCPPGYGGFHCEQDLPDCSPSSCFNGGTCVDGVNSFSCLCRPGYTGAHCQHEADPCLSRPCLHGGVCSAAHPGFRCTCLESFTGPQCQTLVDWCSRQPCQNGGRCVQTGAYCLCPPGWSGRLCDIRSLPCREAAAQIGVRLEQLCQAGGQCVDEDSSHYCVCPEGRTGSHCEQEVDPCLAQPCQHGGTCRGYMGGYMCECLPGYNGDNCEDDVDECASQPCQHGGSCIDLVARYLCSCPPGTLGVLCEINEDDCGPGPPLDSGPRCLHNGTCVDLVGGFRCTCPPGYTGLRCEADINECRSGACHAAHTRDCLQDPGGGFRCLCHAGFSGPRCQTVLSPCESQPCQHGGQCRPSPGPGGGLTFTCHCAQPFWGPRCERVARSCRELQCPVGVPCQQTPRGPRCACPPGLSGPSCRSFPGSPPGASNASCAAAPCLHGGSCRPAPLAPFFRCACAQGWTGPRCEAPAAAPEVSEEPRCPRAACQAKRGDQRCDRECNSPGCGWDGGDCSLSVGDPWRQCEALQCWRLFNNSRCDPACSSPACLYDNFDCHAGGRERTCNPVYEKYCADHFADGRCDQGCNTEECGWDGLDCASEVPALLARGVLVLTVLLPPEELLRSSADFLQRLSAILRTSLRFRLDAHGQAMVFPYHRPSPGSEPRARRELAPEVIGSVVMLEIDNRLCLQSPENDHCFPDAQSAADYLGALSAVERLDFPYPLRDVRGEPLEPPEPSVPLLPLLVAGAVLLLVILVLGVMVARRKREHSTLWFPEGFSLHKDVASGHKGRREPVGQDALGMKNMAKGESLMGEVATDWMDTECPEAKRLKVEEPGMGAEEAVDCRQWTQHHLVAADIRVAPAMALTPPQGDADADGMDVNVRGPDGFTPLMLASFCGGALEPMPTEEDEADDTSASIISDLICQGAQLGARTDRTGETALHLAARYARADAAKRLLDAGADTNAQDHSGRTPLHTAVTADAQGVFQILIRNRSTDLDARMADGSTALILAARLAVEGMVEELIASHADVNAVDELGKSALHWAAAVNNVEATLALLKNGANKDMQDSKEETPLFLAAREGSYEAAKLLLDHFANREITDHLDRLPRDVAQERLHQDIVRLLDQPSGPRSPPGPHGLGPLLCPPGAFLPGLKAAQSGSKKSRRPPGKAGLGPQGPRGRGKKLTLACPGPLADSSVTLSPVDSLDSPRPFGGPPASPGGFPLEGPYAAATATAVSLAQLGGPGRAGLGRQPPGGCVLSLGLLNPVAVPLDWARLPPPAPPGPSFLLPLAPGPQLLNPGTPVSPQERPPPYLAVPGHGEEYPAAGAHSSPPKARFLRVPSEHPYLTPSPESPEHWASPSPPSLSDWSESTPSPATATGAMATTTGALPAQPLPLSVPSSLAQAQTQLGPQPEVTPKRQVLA
Sequence of Torsin-1A-interacting protein 2 (Homo sapiens) (Q8NFQ8 whole entry, looked up): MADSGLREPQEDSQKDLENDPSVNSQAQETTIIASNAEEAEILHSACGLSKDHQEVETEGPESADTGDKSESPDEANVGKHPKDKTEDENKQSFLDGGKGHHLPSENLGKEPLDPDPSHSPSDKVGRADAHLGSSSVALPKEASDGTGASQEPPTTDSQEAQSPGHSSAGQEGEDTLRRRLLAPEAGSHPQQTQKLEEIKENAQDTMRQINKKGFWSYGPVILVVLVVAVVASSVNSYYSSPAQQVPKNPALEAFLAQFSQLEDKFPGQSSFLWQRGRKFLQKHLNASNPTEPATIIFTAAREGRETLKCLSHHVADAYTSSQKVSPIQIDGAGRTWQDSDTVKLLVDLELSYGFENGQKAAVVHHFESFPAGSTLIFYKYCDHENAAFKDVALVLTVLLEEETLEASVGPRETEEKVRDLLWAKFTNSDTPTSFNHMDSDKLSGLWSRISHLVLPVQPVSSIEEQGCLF

For `COc1cc(C(O)C2C=CC3C(=O)NC(=O)C3N2Nc2ccc(Cl)cc2Cl)cc(OC)c1OC` (stereo not given), the composite z-score was found to be 1.18 in [1]; 3.27 in [5]; 0.162 in test [7]; 0.049 in test [8]; 1.09 in test [9]; 0.114 in [10]. Besides, the z-score in test [2] was -12.3 (active); in test [3], -1.57 (inactive); in test [4], 0.27 (inactive); in test [6], -0.66 (inactive).
For the compound `COCCCNC(=O)[C@@H]1c2ccccc2C(=O)N(Cc2cc(F)cc(C(F)(F)F)c2)[C@H]1c1ccc(CO)cc1`, the composite z-score was -0.444 in test [1]; 0.0519 in test [5]; -0.016 in test [7]; -0.902 in test [8]; -1.26 in test [9]; -0.207 in [10]. Moreover, the z-score is -0.359 (inactive) in test [2], -0.555 (inactive) in test [3], -0.703 (inactive) in [4] and 0.526 (inactive) in [6].
Take `COc1cc2c(cc1OC)CN(C(=O)[C@@H]1[C@H]3C(=O)O[C@H](c4ccccc4)[C@H](c4ccccc4)N3[C@H](c3ccc(O)cc3)[C@@]13C(=O)Nc1ccc(C#CCNC(N)=O)cc13)CC2`: the composite z-score in test [1] was 0.666; in test [5], 1.22; in test [7], 0.0835; in [8] it was 1.03; in test [9], 0.802; in [10] it was -0.0455. Besides, the z-score in [2] is 1.1 (inactive); in test [3], 1.27 (inactive); in test [4], 1.48 (inactive); in test [6], 0.364 (inactive).
For the compound `COC(=O)[C@@]1(Cc2ccc(OC)cc2)[C@H]2c3cc(C(=O)N4CCCC4)n(CCc4ccc(O)c(OC)c4)c3C[C@H]2CN1C(=O)c1ccccc1`, the composite z-score is -1.53 in [1]; 2.6 in [5]; 0.128 in [7]; -0.879 in test [8]; -0.56 in test [9]; 0.0055 in test [10]. Also, the z-score is 0.525 (inactive) in [2], 0.452 (inactive) in test [3], 0.0019 (inactive) in [4] and -1.13 (inactive) in test [6].
In the case of `CCOc1cc(C(O)C2C=CC3C(=O)NC(=O)C3N2Nc2ccccn2)ccc1O` (stereo not given), the composite z-score was -0.0438 in test [1]; 0.394 in test [5]; -0.0708 in test [7]; 0.195 in [8]; 0.0082 in [9]; -0.0947 in test [10]. Also, the z-score in [2] is 0.128 (inactive); in test [3], 1.33 (inactive); in [4] it was -0.0339 (inactive); in test [6], -0.977 (inactive).
As to `COCCOC(=O)N1C(=O)[C@@]2(c3ccccc31)[C@H](c1ccccc1OCCO)N1[C@H](c3ccccc3)[C@H](c3ccccc3)OC(=O)[C@H]1[C@@H]2C(=O)N1CCc2cc(OC)c(OC)cc2C1`, the composite z-score came to 1.52 in [1]; 2.01 in test [5]; 0.0706 in test [7]; 1.34 in test [8]; 1.04 in test [9]; 0.0556 in test [10]. Also, the z-score in test [2] is 2.11 (inactive); in test [3] it was 1.99 (inactive); in test [4] it was 6.86 (inactive); in [6], 0.344 (inactive).
On to `COCCOC(=O)N1C(=O)[C@@]2(c3cc(C#Cc4ccc(OC)cc4)ccc31)[C@H](c1ccc(OCCO)cc1)N1[C@H](c3ccccc3)[C@H](c3ccccc3)OC(=O)[C@H]1[C@@H]2C(N)=O`, for which the composite z-score turned out to be 1.54 in [1]; 1.64 in [5]; 0.172 in test [7]; 1.45 in test [8]; 1.02 in test [9]; 0.0593 in [10]. Besides, the z-score in test [2] was 1.37 (inactive); in [3] it was 1.87 (inactive); in test [4], 5.01 (inactive); in [6], 1.37 (inactive).
For `CC(C)(C)OC(=O)CC[C@]1(C(=O)O)COC(c2ccc(OCCCO)cc2)=N1`, the composite z-score in test [1] is -1.22; in [5], 1.29; in test [7], 0.12; in [8], -1.09; in test [9], -0.463; in test [10] it was -0.0575. For the same compound, the z-score in test [2] was 0.923 (inactive); in test [3], 0.179 (inactive); in [4], 0.197 (inactive); in test [6], -0.079 (inactive).
In the case of `C=C(C(=O)CC[C@H](OC(=O)c1cccnc1)c1ccc(OCCO)cc1)C(C)C`, the composite z-score in test [1] was 1.55; in test [5], 1.76; in test [7], -0.0961; in [8], 0.986; in test [9] it was 0.717; in test [10] it was -0.0362. The z-score in [2] was 0.366 (inactive); in test [3], -1.54 (inactive); in [4], 0.905 (inactive); in test [6], -0.388 (inactive).
As for `CN(C)C(=O)[C@@]1(CCS(=O)(=O)c2ccccc2)N=C(c2ccc(OCCCO)cc2)O[C@H]1c1ccccc1CN=[N+]=[N-]`, the composite z-score is 1.54 in test [1]; 3.79 in [5]; 0.0225 in test [7]; 1.66 in test [8]; 1.12 in test [9]; 0.0316 in test [10]. Moreover, the z-score in test [2] is -1.54 (inactive); in test [3], -0.346 (inactive); in [4], 0.0194 (inactive); in test [6], 1.15 (inactive).
With `COCCCNC(=O)[C@@]1(Cc2ccccc2I)c2ccccc2C(=O)N(Cc2ccccc2Cl)[C@H]1c1ccc(CO)cc1`, the composite z-score was 0.34 in test [1]; 2.37 in test [5]; 0.0842 in test [7]; 0.323 in test [8]; 0.344 in test [9]; -0.0429 in test [10]. Besides, the z-score in test [2] was -2.1 (inactive); in [3], -0.477 (inactive); in test [4], -0.905 (inactive); in test [6], -0.162 (inactive).
`O=C1c2ccccc2[C@](Cc2ccccc2I)(C(=O)NCC(F)(F)F)[C@H](c2ccc(CO)cc2)N1Cc1ccccc1`: the composite z-score was 1.55 in [1]; 2.45 in test [5]; -0.0907 in [7]; 0.444 in test [8]; 1.16 in test [9]; -0.0679 in [10]. Also, the z-score in test [2] is -0.943 (inactive); in [3], -0.732 (inactive); in [4], -0.666 (inactive); in test [6] it was 0.29 (inactive).
As for `C[N+](C)(C)CCCC[C@@H]1NC(=O)[C@H]2C[C@@H](C(=O)NCCCCCCN)[C@@H](c3cccc(OCCO)c3)N2C1=O`, the composite z-score in test [1] is 1.54; in [5], 3.06; in test [7] it was 1.08; in test [8] it was 1.15; in test [9], 1.07; in [10] it was 0.693. Moreover, the z-score in test [2] is -0.0132 (inactive); in test [3], -0.87 (inactive); in test [4] it was -0.133 (inactive); in [6], 0.27 (inactive).
